PubChem BioAssay (Tox21)
Inconclusive results are not listed. Activity calls are given as the source filed them. Unless noted, calls come from the whole dose curve.

Assays:
[1] = Nuclear factor erythroid 2-related factor 2/antioxidant responsive element (Nrf2/ARE) small molecule agonists: luciferase reporter gene qHTS assay in human keratinocytes (AID 1919969); note: nearly all actives have a fitted effect of over 35% in size; note: potency is the fitted concentration of half-maximal effect
[2] = molecular target: Gonadotropin-releasing hormone receptor (Homo sapiens) (UniProt P30968); assay: Human gonadotropin-releasing hormone receptor (GnRHR) small molecule agonists, calcium flux assay in GnRHR-HEK293 cells (AID 1920063); note: nearly all actives have a fitted effect of over 35% in size
Chain of Gonadotropin-releasing hormone receptor (Homo sapiens) (P30968 whole entry, looked up): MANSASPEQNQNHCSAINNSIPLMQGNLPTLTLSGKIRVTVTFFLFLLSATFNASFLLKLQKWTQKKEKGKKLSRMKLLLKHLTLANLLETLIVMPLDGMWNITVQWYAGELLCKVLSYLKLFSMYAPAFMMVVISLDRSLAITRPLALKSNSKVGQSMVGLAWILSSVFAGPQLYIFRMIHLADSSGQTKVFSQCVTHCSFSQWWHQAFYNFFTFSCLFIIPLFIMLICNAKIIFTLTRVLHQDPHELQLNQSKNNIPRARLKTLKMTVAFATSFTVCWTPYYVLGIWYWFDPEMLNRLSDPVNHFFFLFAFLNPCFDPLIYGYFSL
Outline: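 Tox21-format agonist screen using human GnRHR-expressing HEK293 cells and a fluorescent calcium dye; kinetic 3-min fluorescence reading after compound addition, 15-point concentration series run in triplicate.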

[3] = molecular target: KiSS-1 receptor (Homo sapiens) (UniProt Q969F8); assay: Human kisspeptin (KISS1R) small molecule agonists, calcium flux assay in KISS1R-HEK293 cells (AID 1920064; active = well fitted activation curve with a large enough effect in the repeat runs)
Chain of KiSS-1 receptor (Homo sapiens) (Q969F8 whole entry, looked up): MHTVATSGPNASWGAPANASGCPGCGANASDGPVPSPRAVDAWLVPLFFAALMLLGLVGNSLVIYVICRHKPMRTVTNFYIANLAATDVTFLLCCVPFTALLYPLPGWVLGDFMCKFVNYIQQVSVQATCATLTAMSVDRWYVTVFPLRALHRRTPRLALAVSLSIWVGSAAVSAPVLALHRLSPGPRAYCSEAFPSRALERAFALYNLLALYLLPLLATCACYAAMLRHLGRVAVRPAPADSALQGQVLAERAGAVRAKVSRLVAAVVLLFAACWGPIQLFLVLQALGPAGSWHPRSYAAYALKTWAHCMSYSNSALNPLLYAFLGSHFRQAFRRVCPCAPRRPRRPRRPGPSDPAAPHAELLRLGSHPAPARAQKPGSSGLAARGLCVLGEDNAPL
Outline: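 Intracellular calcium mobilization in KISS1R-HEK293 cells was recorded by fluorescence (Ex/Em 480/540) for 3 min following compound addition to cells pre-loaded 1 h with calcium dye.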

[4] = G protein-coupled receptor (GPCR) small molecule agonists, calcium flux assay: HEK293 wild type cell line counter screen (AID 1920065)
Outline: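 In this agonist-mode screen, ATP is the positive control and DMSO the vehicle. Cells grow 18 h before a 1 h dye incubation at 37 C; signal is taken at Ex/Em 480/540 over 3 min.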

[5] = p53 small molecule agonists, cell-based qHTS assay with human liver microsomes (AID 1963577);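 note: p53 response element beta-lactamase reporter cells with liver microsomes plus NADPH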
Outline: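 p53RE-bla cells; 5 h settle, 37 C/5% CO2; cpd + HLM 0.5 mg/mL + NADPH 0.5 mg/mL (final); 16 h 37 C; LiveBLAzer 2 h RT dark; fluorescence readout.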

[6] = p53 small molecule agonists, cell-based qHTS assay with rat liver microsomes (AID 1963578)
Outline: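 Rat liver microsome activation: microsomes 0.5 mg/mL, NADPH 0.5 mg/mL final; p53RE-bla cells, 16 h 37 C; LiveBLAzer readout, 2 h RT dark.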

[7] = p53 small molecule agonists, cell-based qHTS assay with rat liver microsomes: qHTS cell viability counter screen (AID 1963580); note: nearly all actives have a fitted effect of over 45% in size
Outline: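 p53RE-bla HCT-116 cells were exposed 16 h at 37 C to compounds with rat liver microsomes (0.5 mg/mL) and NADPH (0.5 mg/mL). Viability was measured in the same wells as ATP content by CellTiter-Glo luminescence.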

[8] = cAMP Responsive Elements (CRE) small molecule antagonists, cell-based qHTS assay (AID 1963591; active = well fitted inhibition curve with a large enough effect in the signal ratio in the repeat runs, not every such curve was filed as active; the % refers to the signal ratio)
Outline: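 qHTS in CRE-bla HEK 293T cells: compound in DMSO, then 0.25 uM NKH477 (final), 3 h at 37 °C/5% CO2; beta-lactamase FRET read-out after 2 h substrate incubation.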

[9] = molecular target: Beta-2 adrenergic receptor (Homo sapiens) (UniProt P07550); assay: Adrenergic beta2 receptor (ADRB2) small molecule antagonists, cell-based qHTS assay (AID 1963592); note: series mostly up to about 92 µM; nearly all actives have a fitted effect of over 50% in size
Chain of Beta-2 adrenergic receptor (Homo sapiens) (P07550 whole entry, looked up): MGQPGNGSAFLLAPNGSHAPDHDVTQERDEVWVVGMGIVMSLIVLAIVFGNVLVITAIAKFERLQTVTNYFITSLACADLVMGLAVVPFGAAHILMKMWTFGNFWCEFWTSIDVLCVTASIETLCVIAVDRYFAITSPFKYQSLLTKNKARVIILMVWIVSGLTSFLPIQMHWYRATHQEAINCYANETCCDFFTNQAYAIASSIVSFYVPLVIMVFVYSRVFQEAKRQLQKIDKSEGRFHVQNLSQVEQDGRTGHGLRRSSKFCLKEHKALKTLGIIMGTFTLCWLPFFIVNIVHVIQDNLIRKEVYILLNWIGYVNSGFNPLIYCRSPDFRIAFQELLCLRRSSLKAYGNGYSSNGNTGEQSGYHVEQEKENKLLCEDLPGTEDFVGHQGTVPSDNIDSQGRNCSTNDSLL
Outline: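 Cells (CHO, stable ADRB2 overexpression) incubated 18-20hr at 37C; compounds added from DMSO; agonist mix (1nM isoproterenol, 100uM IBMX, 25uM Ro-20-1724) added; 0.5hr RT; d2-cAMP and anti-cAMP-cryptate added; 1hr RT; 665/615 nm read.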

[10] = molecular target: D(2) dopamine receptor (Homo sapiens) (UniProt P14416); assay: Dopamine D2 receptor (DRD2) small molecule agonists, cell-based qHTS assay (AID 1963594); note: nearly all actives have a fitted effect of over 35% in size
Chain of D(2) dopamine receptor (Homo sapiens) (P14416 whole entry, looked up): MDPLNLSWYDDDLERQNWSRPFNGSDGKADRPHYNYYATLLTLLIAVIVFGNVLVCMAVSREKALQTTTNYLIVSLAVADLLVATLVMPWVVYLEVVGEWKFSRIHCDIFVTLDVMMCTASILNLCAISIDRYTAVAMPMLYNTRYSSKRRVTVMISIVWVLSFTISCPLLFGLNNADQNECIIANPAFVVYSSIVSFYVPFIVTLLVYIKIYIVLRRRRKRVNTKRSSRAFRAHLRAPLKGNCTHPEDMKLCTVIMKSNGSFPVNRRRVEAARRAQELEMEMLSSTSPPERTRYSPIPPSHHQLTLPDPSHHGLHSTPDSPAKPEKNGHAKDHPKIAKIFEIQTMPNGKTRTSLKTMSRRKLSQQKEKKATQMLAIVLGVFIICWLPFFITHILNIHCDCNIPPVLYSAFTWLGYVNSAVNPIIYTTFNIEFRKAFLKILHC
Outline: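 HEK293 cells stably expressing human DRD2, pre-treated with PDE inhibitor Ro20-1724 (0.1 mM final) and compound 10 min at room temperature, then stimulated with NKH477 (200nM […]) for 30 min. cAMP read by HTRF (665/620 nm).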

[11] = molecular target: D(2) dopamine receptor (Homo sapiens) (UniProt P14416); assay: Dopamine D2 receptor (DRD2) small molecule antagonists, cell-based qHTS assay (AID 1963595; active = well fitted inhibition curve with a large enough effect in the signal ratio in the repeat runs, with a control signal flat; the % refers to the signal ratio)
Outline: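 HTRF cAMP read-out at 665 and 620 nm emission (340 nm excitation). Antagonist mode: compounds were tested against 12 nM quinpirole in DRD2-HEK293 cells, with 200 nM NKH477 raising cAMP and 0.1 mM Ro20-1724 blocking its breakdown.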

[12] = p53 small molecule agonists, cell-based qHTS assay: qHTS cell viability counter screen (AID 1963581); note: nearly all actives have a fitted effect of over 45% in size
Outline: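 Compounds are pinned onto HCT-116 p53RE-bla cells and left 16 h at 37 C. Following the reporter FRET read, ATP is quantified by CellTiter-Glo luminescence after 30 min at room temperature.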

[13] = p53 small molecule agonists, cell-based qHTS assay (AID 1963582; active = well fitted activation curve with a large enough effect in the signal ratio in the repeat runs, not every such curve was filed as active; the % refers to the signal ratio)
Outline: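 Agonist activity was scored from beta-lactamase FRET fluorescence in p53RE-bla cells treated 16 h at 37 C with compounds in DMSO, substrate incubation being 2 h at room temperature.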

[14] = molecular target: 5-hydroxytryptamine receptor 2A (Homo sapiens) (UniProt P28223); assay: 5-hydroxytryptamine receptor 2A (HTR2A) small molecule antagonists, cell-based qHTS assay (AID 1963586); note: nearly all actives have a fitted effect of over 45% in size
Chain of 5-hydroxytryptamine receptor 2A (Homo sapiens) (P28223 whole entry, looked up): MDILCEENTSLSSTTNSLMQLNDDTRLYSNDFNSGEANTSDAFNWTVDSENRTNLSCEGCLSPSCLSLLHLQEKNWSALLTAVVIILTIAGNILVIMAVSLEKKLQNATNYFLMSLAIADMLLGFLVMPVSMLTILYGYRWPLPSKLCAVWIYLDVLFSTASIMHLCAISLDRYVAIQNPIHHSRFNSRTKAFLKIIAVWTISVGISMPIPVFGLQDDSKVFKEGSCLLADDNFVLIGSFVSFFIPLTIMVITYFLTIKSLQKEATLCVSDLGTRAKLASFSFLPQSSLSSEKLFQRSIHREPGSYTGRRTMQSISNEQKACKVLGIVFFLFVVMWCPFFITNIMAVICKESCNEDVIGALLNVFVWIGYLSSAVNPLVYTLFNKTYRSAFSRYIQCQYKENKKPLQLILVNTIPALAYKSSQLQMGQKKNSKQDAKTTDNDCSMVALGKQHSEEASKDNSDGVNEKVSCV
Outline: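 Antagonist-mode intracellular calcium assay: DOI (4 nM) added after 5 min compound pre-incubation at room temperature to dye-loaded HTR2A-CHO cells. Fluorescence followed for 3 min, sampled every second.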

[15] = molecular target: 5-hydroxytryptamine receptor 2A (Homo sapiens) (UniProt P28223); assay: 5-hydroxytryptamine receptor 2A (HTR2A) small molecule agonists, cell-based qHTS assay (AID 1963587); note: nearly all actives have a fitted effect of over 30% in size
Outline: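 CHO cells stably expressing human HTR2A, plated 18 h, loaded with calcium dye 1 h at 37 C. Agonist mode: compounds added and intracellular calcium fluorescence recorded kinetically for 2 min at 1 sec intervals.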

[16] = molecular target: Muscarinic acetylcholine receptor M1 (Homo sapiens) (UniProt P11229); assay: Cholinergic receptor muscarinic 1 (CHRM1) small molecule antagonists, cell-based qHTS assay (AID 1963588); note: nearly all actives have a fitted effect of over 40% in size
Chain of Muscarinic acetylcholine receptor M1 (Homo sapiens) (P11229 whole entry, looked up): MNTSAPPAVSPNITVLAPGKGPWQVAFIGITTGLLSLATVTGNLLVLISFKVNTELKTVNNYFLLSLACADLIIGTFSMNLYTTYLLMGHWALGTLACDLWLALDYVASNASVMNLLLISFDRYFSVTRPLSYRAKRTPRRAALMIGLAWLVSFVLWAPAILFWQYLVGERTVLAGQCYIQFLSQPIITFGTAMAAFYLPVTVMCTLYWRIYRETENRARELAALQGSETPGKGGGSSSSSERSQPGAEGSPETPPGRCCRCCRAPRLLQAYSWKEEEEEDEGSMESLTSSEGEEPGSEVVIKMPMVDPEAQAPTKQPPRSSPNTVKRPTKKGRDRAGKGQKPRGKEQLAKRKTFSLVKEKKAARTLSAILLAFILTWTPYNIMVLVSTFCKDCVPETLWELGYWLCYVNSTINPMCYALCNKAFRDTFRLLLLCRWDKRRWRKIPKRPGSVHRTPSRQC
Outline: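 CHRM1-CHO calcium-flux assay, antagonist mode. Cells were seeded 18 h, dye-loaded 1 h at 37 C and given compound for 5 min at RT, then acetylcholine was added at 50nM. FDSS fluorescence was read 3 min; 15 concentrations, three runs.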

[17] = molecular target: Muscarinic acetylcholine receptor M1 (Homo sapiens) (UniProt P11229); assay: Cholinergic receptor muscarinic 1 (CHRM1) small molecule agonists, cell-based qHTS assay (AID 1963589); note: nearly all actives have a fitted effect of over 35% in size
Outline: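 Stable CHRM1-CHO cells (human receptor) were incubated 18 h, dye-loaded for 1 h at 37 C and exposed to test compounds for agonist activity, with calcium-dependent fluorescence followed kinetically.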

[18] = cAMP Responsive Elements (CRE) small molecule agonists, cell-based qHTS assay (AID 1963590)
Outline: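 FRET-based beta-lactamase readout (LiveBLAzer B/G, 2 h RT) quantified CRE activation in HEK 293T CRE-bla cells after 3 h treatment with DMSO-dissolved compounds.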

[19] = molecular target: Beta-2 adrenergic receptor (Homo sapiens) (UniProt P07550); assay: Adrenergic beta2 receptor (ADRB2) small molecule agonists, cell-based qHTS assay (AID 1963593);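 note: CHO cells stably overexpressing human ADRB2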
Outline: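 CHO cells stably over-expressing ADRB2 were plated overnight at 37C, then dosed with compounds plus a stimulation mix containing 100uM IBMX and 25uM Ro-20-1724 for 0.5hr at room temperature. cAMP was measured by HTRF competition, 1hr.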

[20] = p53 small molecule agonists, cell-based qHTS assay with human liver microsomes: qHTS cell viability counter screen (AID 1963579); note: nearly all actives have a fitted effect of over 45% in size
Outline: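 Luminescent CellTiter-Glo read-out, 30 min at room temperature, gauged cytotoxicity in p53RE-bla cells exposed 16 h at 37 C to DMSO-dissolved compounds with metabolic activation by human liver microsomes and NADPH, each 0.5 mg/mL final.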
% is set by controls: 0 for no effect and ±100 for the full control effect.

COC(=O)Nc1nc2ccc(C(=O)c3cccs3)cc2[nH]1
inactive: Potency [2] | Potency [3] | Potency [4] | Potency [5] | Potency [6] | Potency [7] | Potency [8] | Potency [9] | Potency [10] | Potency [11]
active: Potency [1] 2.66 µM

CC1CCCNC1 (centres undefined)
active: Potency [1] 67.1 µM
inactive: Potency [2] | Potency [3] | Potency [4] | Potency [5] | Potency [6] | Potency [12] | Potency [13] | Potency [14] | Potency [15] | Potency [16] | Potency [17] | Potency [18] | Potency [8] | Potency [9] | Potency [19] | Potency [10] | Potency [11]

COC(=O)Nc1nc2ccc(C(=O)C3CC3)cc2[nH]1
active: Potency [1] 8.41 µM
inactive: Potency [2] | Potency [3] | Potency [4] | Potency [5] | Potency [6] | Potency [14] | Potency [15] | Potency [17] | Potency [18] | Potency [8] | Potency [10] | Potency [11]

N[C@@H](C(=O)N[C@@H]1C(=O)N2C(C(=O)O)=C(Cl)CS[C@H]12)c1ccccc1
inactive: activity, positive = activation [1] -7.33% [at 8.39 µM] | activity change [2] -0.646% [at 5.22 µM, hits give high values] | activation [3] -2.2% [at 6.97 µM] | activation [4] -0.0598% [at 5.23 µM] | activation [5] 0.17% [at 5.99 µM] | activation [6] -0.141% [at 5.99 µM] | activity change, negative = cytotoxicity [7] 0.042% [at 5.99 µM] | activation [13] 0.331% [at 5.99 µM] | activity, negative = inhibition [16] 6.01% [at 5.58 µM] | activation [17] -0.906% [at 6.97 µM] | activation [18] -0.664% [at 8.39 µM] | activity change, negative = inhibition [8] -10.2% [at 8.39 µM] | activation [19] -30.9% [at 8.39 µM] | activity change, negative = inhibition [11] 6.7% [at 8.38 µM]

CCCC1C(CC)=CC(CC)=CN1c1ccccc1 (centres undefined)
active: Potency [1] 61.1 µM
inactive: Potency [2] | Potency [3] | Potency [4] | Potency [5] | Potency [6] | Potency [12] | Potency [14] | Potency [15] | Potency [16] | Potency [17] | Potency [9] | Potency [10] | Potency [11]

CC1C2CC(CC2C2CCCC(O)C2)C1(C)C (centres undefined)
inactive: Potency [1] | Potency [2] | Potency [3] | Potency [4] | Potency [5] | Potency [6] | Potency [20] | Potency [13] | Potency [14] | Potency [15] | Potency [16] | Potency [17] | Potency [9] | Potency [19] | Potency [10] | Potency [11]

Clc1ccc(Cn2c(CN3CCCC3)nc3ccccc32)cc1
inactive: Potency [2] | Potency [3] | Potency [4] | Potency [5] | Potency [6] | Potency [20] | Potency [12] | Potency [17] | Potency [9] | Potency [19] | Potency [10] | Potency [11]
active: Potency [1] 33.5 µM
